From PubChem BioAssay
Calls of active or inactive are those of the source. Unless noted, no stated cut-off is given here; in the data, active means inhibition above about 30%; inactive means the rest.

assay: 384-well plate pilot, post-Golgi transport modulator project, inhibition of yeast transport mutant growth (AID 636; in the data active means inhibition above about 31%); settings: absorbance 615 nm, about 18 h, stronger effect = higher value

inhibition, inactive:
COc1ccccc1C1/C(=C(\O)c2c(C)nc3c(C)cccn23)C(=O)C(=O)N1CCCN(C)C (stereo not drawn) -7.43%
CCOC(=O)C1CCCN(Cc2nc(N)nc(Nc3ccc(C)cc3)n2)C1 (stereo not drawn) 0%
ON1C2CCCCC2N(O)C1c1c(F)c(F)c(F)c(F)c1F (stereo not drawn) -5.2%
CCOc1ccc(CN2C(=O)c3ccccc3C2C(=O)NCc2cccnc2)cc1 (stereo not drawn) -0.91%
CCOc1ccccc1NC(=O)CN(c1ccc(C)cc1)S(=O)(=O)c1c(C)noc1C -4.46%
CCCOc1ccc([C@@H]2C3CN(C(=O)OCC)CC=C3C(C#N)=C(N)C2(C#N)C#N)cc1OC (stereo partly drawn) -7.03%
COc1ccc(C2=NOC(C(=O)NCc3ccc(F)cc3)C2)cc1OC (stereo not drawn) -1.32%
COc1cc(C2CC(=O)NC3=C2C(=O)CC(C)(C)C3)ccc1O (stereo not drawn) -3.82%
CCOc1ccc2[nH]c(=O)c(CN(Cc3nnnn3CCc3ccccc3)CC3CCCO3)cc2c1 (stereo not drawn) -5.34%
Cc1cc(C)c2cc3c(ccn3C3OC[C@H](O)[C@H](O)[C@H]3O)cc2n1 (stereo partly drawn) -1.92%
N[C@@H](Cc1ccccc1)c1nnc2sc(SCc3ccccc3)nn12 -3.07%
CCC(C)NC(=O)C1(C)CCC(=O)N1Cc1ccccc1OC (stereo not drawn) -5.07%
Cc1cc(Nc2ccc(C(=O)O)cc2)n2nc(C)nc2n1 -4.67%

assay: growth suppression of yeast trafficking mutant, preliminary HTS, modulators of trafficking downstream of Golgi apparatus project, 1536-format plate, OD 615 nm (AID 637); settings: yeast transport mutant growth, absorbance 615 nm, 18 h; stronger effect = higher value

inhibition, inactive:
CC(=O)Nc1ccc(S(=O)(=O)N2CCN(C(C)CCc3ccccc3)CC2)cc1 (stereo not drawn) -1.29%
COc1ccc(NC(=O)Nc2cc(C)ccc2OC)cc1 -3.11%
O=C(CNS(=O)(=O)c1ccc(Br)s1)N1CCCC1 6.89%
Cn1c(=N)n(CC(=O)O)c2ccccc21 -5.4%
CC(C)(C)Nc1nc(OCC(F)(F)F)nc(OCC(F)(F)F)n1 -10.6%
COc1cc(CC(=O)Nc2ncc(C)s2)cc(OC)c1OC 5.74%
Cc1ccc(NC2=NC3(CCCCC3)N=C(N)N2)c(C)c1 -5.87%
C=CCSc1nnc(-c2ccccc2NC(C)=O)c(=O)[nH]1 -0.36%
CC1CCN(CCCNC(=O)c2cn(C)c3ccc(S(=O)(=O)N4CCCC4)cc3c2=O)CC1 1%
C=CCOc1ccc(/C(O)=C2\C(=O)C(=O)N(CCOC)C2c2cccnc2)cc1 (stereo not drawn) 1.17%
Cc1cccc(C(=O)N2CCC(n3nnc4cc(F)ccc43)CC2)c1 2.67%
CC(C)Oc1ccc(N2CC(C(=O)Nc3ccccc3F)CC2=O)cc1 (stereo not drawn) -10.3%
O=C(CSc1ncc(-c2ccc(F)cc2)[nH]1)N1CCCCC1 0%
CCCNC(=O)Nc1ccccc1C(=O)Nc1ccc(OC)cc1 -2.3%
COc1ccccc1OCC(=O)NCC1CCCCC1 -9.33%
Cc1ccccc1NC(=O)CSc1nc(N)c(C#N)c(-c2cccs2)c1C#N 6.83%
c1ccc(CCc2nc(-c3cccnc3)no2)cc1 1.31%
COc1cc(NC2=CC(=O)CC(C)(C)C2)cc(OC)c1 -7.17%
Cc1ccccc1CN1CCN(CC(=O)NCc2ccccc2)C1=O 2.79%
CCOC(=O)c1nnc(-c2ccccc2)o1 -1.43%
CCC(c1nnc(SCC(=O)NCC2CCCO2)n1Cc1ccccc1)N(C)C (stereo not drawn) -1.61%
Cc1ccc(N2CC(C)Cn3c2nc2c3c(=O)n(CC(=O)OCc3ccccc3)c(=O)n2C)cc1C (stereo not drawn) 1.97%
CCNC(=O)c1ccc(NS(=O)(=O)c2ccccc2)cc1 4.1%
CCOc1ccc(-c2nc(C#N)c(N3CCCCCC3)o2)cc1 -0.17%
Cc1ccc(NS(=O)(=O)c2cn(C)cn2)cc1 2.36%
Fc1ccccc1-c1nc(-c2ccccc2)no1 -3.87%
CCOC(=O)C1=C(C)NC(C)=C(C(=O)OCC)C1c1cc(N)ccc1OC(F)F -7.21%
COc1ccccc1C1/C(=C(\O)c2c(C)nc3c(C)cccn23)C(=O)C(=O)N1CCCN(C)C (stereo not drawn) 5.67%
CCOC(=O)C1CCCN(Cc2nc(N)nc(Nc3ccc(C)cc3)n2)C1 (stereo not drawn) 7.54%
ON1C2CCCCC2N(O)C1c1c(F)c(F)c(F)c(F)c1F (stereo not drawn) -0.97%
